# This excerpt belongs to a sample that is enriched for hits.
# MARV entry inh – Marburg virus entry inhibition; Marburg virus pseudotyped entry inhibition, cell reporter; 1.8% of 300,000 active; Potency, µM (series often up to 37.8 µM), for inactives: at the highest dose activity change, negative = inhibition, actives largely listed as inhibitors; calls by dose curve; tested in HEK293 cells; note: potency is the fitted concentration of half-maximal effect; % is set by controls: 0 for no effect and ±100 for the full control effect
# AMA1-RON2 inh – disrupts binding of P. falciparum AMA1 to RON2. AlphaScreen AMA1-biotinylated RON2 peptide binding. Potency, µM (highest dose often 58.2 µM), without a hit: at the top dose activity change, negative = inhibition, usual class: inhibitors. 0.2% of 360,000 active. AID 720542; active = well fitted inhibition curve with a large enough effect; inconclusive = small, poorly fitted or top-dose-only effect; inactive = no such curve, though single readings can be large or run the other way;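 note: potency is the fitted concentration of half-maximal effect; 0% = vehicle wells and -100% = peptide control; nearly all actives have a fitted effect of over 45% in size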
#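 AMA1 (3D7) with his tag at 25 nM final met compounds first, then biotinylated RON2 peptide at 25 nM; detection used donor plus acceptor beads, 10 µg/mL apiece, read by AlphaScreen after 30 min at room temperature.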
# Shiga inhibitor – inhibitors of Shiga toxin in Vero cells. AID 2315. 9.2% of 290,000 active. Vero cells, Shiga toxin protein synthesis inhibition reporter. inhibition, % at 38.7 µM; in the data active = inhibition mostly above about 28%, no sharp cut-off; inactive = mostly below about 43%; note: 0% is about no effect
# Cycloheximide cs – counter-screen hit for Shiga toxin inhibitors, cycloheximide; 12% of 300,000 active; cell reporter, cycloheximide protein synthesis inhibition counterscreen; max response, %; in the data active = max response mostly above about 13%, no sharp cut-off; inactive = mostly below about 14%; note: read at 38.3 µM for the half of the compounds with a filed dose; 0% is about no effect
# Lassa entry inh – Lassa virus entry inhibition. Lassa virus pseudotype entry inhibition, cell reporter. Potency, µM (highest dose often 37.9 µM), for the others: top-dose activity change, negative = inhibition, actives largely listed as inhibitors. 1.2% of 300,000 active; calls by dose curve; tested in HEK293 cells; note: potency is the fitted concentration of half-maximal effect; % is set by controls: 0 for no effect and ±100 for the full control effect; nearly all actives have a fitted effect of over 50% in size
# * hit, by the source's call; ? = inconclusive; · = no result given; ! = not confirmed by another sample; [ ] = remark or other dose.
SMILES,MARV entry inh,AMA1-RON2 inh,Shiga inhibitor,Cycloheximide cs,Lassa entry inh
Cc1ccc(/C(N)=N/OC(=O)Cc2cccs2)cc1,?,32.0%,142.6*,50.4*,26.6%
O=C(CSc1nnc(-c2cccs2)o1)Nc1cccc(S(=O)(=O)N2CCCCC2)c1,15.4%,0.0%,-3.8,-2.9,-2.9%
O=C1c2ccccc2C(=O)C1c1ccnc2ccccc12,7.3µM*,13.8%,92.7*,37.5*,?
Cc1ccc2c(Cl)c(C(=O)NCCCN3CCOCC3)sc2c1,·,-5.8%,·,·,·
COCCN(C(=O)c1ccccc1F)c1nc(-c2ccc(OC)cc2)cs1,?,-11.9%,11.0,-1.6,-20.9%
CSc1ccccc1NC(=O)CSc1cccc[n+]1[O-],27.6%,-7.9%,·,·,13.4%
CC(C(=O)Nc1ccccc1F)N1CCN(C)CC1 (stereo not given),·,·,6.7,-5.0,·
CC(NS(=O)(=O)c1ccccc1)C1COc2ccccc2O1 (stereo not given),-3.8%,-0.4%,1.7,31.2*,-11.0%
C/C(N)=C(/C#N)C(=O)CSc1nnc(-c2ccccc2Br)o1,6.31µM*,-9.2%,126.3*,54.2*,?
CC(=NCc1ccncc1)C1=C(O)c2ccccc2C1=O,0.9%,·,75.6*,17.8*,·
CCOc1ccc(S(=O)(=O)NCc2ccncc2)cc1NC(=O)c1ccccc1,3.55µM*,24.9%,·,·,?
c1ccc(-c2noc(CN3CCc4sccc4C3)n2)cc1,-3.8%[46.1 µM],-6.7%,50.5,18.2*,·
CCN(c1ncnc2c1cnn2-c1cc(Cl)ccc1C)C1CCCCC1,·,·,·,·,-25.4%[46.1 µM]
O=C(Nc1ccc(C(=O)c2ccccc2)cc1)c1ccccc1,?,6.3%,147.7*,55.9*,?
Cc1csc(NC(=O)CSc2nnc(-c3ccncc3)o2)n1,-15.4%,54.0%,30.2,15.8*,3.6%
O=C(CNC(=O)c1cccc(F)c1)NC1CC1,7.1%,-8.3%,·,·,-1.2%
CC1CCCN(c2ccc(C(=O)Nc3ccc4c(c3)OCO4)cc2[N+](=O)[O-])C1 (stereo not given),?,-4.9%[11.6 µM],-40.5,17.0*,?
CCOC(=O)C1=C(COC(=O)/C=C/c2ccccc2)NC(=O)NC1C (stereo not given),?,-5.6%,·,·,6.9%
Cc1cccn2cc(-c3ccccc3)nc12,?,-13.7%,63.6*,51.6*,?
Cc1ccc(S(=O)(=O)CC(=O)Nc2nc3c(C)cc(C)cc3s2)cc1,·,·,·,·,-1.8%[46.1 µM]
COc1ccc(/C=N/NC(=O)c2ccc[nH]2)cc1,·,-8.0%,77.1*,29.3*,·
COc1ccccc1-c1ccc(Nc2cccc(C(C)=O)c2)nn1,-2.7%,-8.7%,73.8*,37.2*,29.8%
O=C(CNC(=O)c1ccc(F)cc1)OCc1cc(=O)n2nc(C3CC3)sc2n1,·,·,·,·,12.7%[46.1 µM]
COCCN=c1scc(-c2cccs2)n1/N=C(\C)c1ccco1,·,1.7%,123.7*,82.7*,·
CN(C)C1=NC(=O)/C(=C/c2ccc(-c3ccc(S(N)(=O)=O)cc3)o2)S1,·,·,-7.1,-4.2,·
SMILES,MARV entry inh,AMA1-RON2 inh,Shiga inhibitor,Cycloheximide cs,Lassa entry inh
Fc1ccc(-c2ncn(C3CCNCC3)c2-c2ccnc(Oc3ccc4c(c3)OCO4)n2)cc1,·,·,·,·,12.5µM*
Cc1cc(CCCCCCCCc2cc(C)cc(=O)o2)oc(=O)c1,2.3%,11.3%,-2.0,-1.1,-3.1%
O=C(c1cc(-c2ccccc2Cl)on1)N1CCCC1,11.2µM*,3.0%,32.9,14.2*,?
CCOc1ccc2c(c1)/C(=N/N1C(=O)c3ccccc3C1=O)C(=O)N2,-10.8%[46.1 µM],-5.3%,7.7,-1.7,-0.7%
N#C/C(=C\c1cccs1)Sc1nc2ccccc2s1,?,-16.0%,44.0*,30.9*,0.8%
CC1[C@H]2Cc3ccc(O)cc3[C@]1(C)CCN2CCc1ccccc1 (stereo not given in full),·,-4.8%,·,·,·
CCC1CCCCN1Cc1cn2c(-c3ccc(Br)cc3)nnc2s1 (stereo not given),·,·,·,·,-22.4%[46.1 µM]
O=C(CNC(=O)c1ccc(-c2ccccc2)cc1)OCc1c(F)cccc1Cl,?,-1.6%,-7.9,-0.5,-3.8%
Cc1cccc(NC(=S)N(CCCN2CCCC2)Cc2cccn2Cc2ccc(Cl)cc2)c1,7.08µM*,-2.5%,-3.1,-2.9,?
CCn1c(C)nc2cc(C(=O)NNC(=S)NC(=O)c3ccccc3)ccc21,7.5%,44.7%,17.7,12.4,-12.2%
O=C(CNCc1ccccc1Cl)Nc1ccc(C(=O)N2CCCCC2)cc1,-13.6%[46.1 µM],8.2%,-5.3,2.9,4.2%
Cc1ccccc1N1CCN(C2CCCN(C(=O)c3cnsn3)C2)CC1 (stereo not given),·,-1.9%,0.6,-3.1,·
CSc1cccc(NC(=O)C2CCCN(S(=O)(=O)c3ccc4c(c3)CCCN4C(C)=O)C2)c1 (stereo not given),·,·,·,·,-10.4%[46.1 µM]
